Screening results: PubChem, National Center for Advancing Translational Sciences (NCATS)
A selection: hits, their analogues and other compounds. The true share with any hit is near 3.3%.
NPSR antag: blocks cAMP signaling of the human neuropeptide S receptor; Q6W5P4; Potency, µM (doses to about 38.3 µM), for inactives: at the top dose activity change, negative = inhibition, most hits filed as inhibitors; CHO-NPSR cells, cAMP TR-FRET, antagonist mode; hit rate 1% among 220,000; also: nearly all actives have a fitted effect of over 50% in size
Target sequence (Q6W5P4 whole entry, looked up): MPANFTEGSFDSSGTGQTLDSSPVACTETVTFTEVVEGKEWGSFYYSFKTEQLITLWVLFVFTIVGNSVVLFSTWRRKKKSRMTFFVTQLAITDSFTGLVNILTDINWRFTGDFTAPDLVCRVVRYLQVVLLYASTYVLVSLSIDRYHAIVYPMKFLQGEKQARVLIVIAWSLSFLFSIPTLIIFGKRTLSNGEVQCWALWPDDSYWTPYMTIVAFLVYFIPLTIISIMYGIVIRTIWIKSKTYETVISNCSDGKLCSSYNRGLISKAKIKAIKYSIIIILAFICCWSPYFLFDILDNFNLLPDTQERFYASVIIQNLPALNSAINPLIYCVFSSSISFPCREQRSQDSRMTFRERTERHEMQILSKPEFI
Luc counter: blocks Kinase-Glo luciferase, a counter-screen artifact; Potency, µM (titrated, usually from 38.3 µM), for inactives: at the top dose activity change, negative = inhibition, most hits filed as inhibitors; Q27757; AID 1379; Kinase-Glo luciferase, ATP luminescence, 8 min; hit rate 0.28% among 200,000; also: nearly all actives have a fitted effect of over 60% in size
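Luminescence was the read-out, taken after 8-minute incubation at ambient temperature. Luciferase turned over luciferin with 10 uM ATP in imidazole pH 7.2 buffer containing KCl, MgCl2, Tween 20 and BSA.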
Tau fluor counter: counter-screen for tau fibril formation inhibitors | tau K18 P301L Alexa594 fluorescence, heparin fibrillization | Potency, µM (highest dose often 57.7 µM), without a hit: top-dose activity change, negative = decrease | hit rate 0.93% among 280,000; also: nearly all actives have a fitted effect of over 55% in size
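Human K18 P301L tau (15 uM unlabeled plus 0.24 uM Alexa 594-labeled, final) in 100 mM sodium acetate pH 7 was mixed with compound and 20 uM heparin and incubated 6 hr at 37 C.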
Tau ThT inhib: inhibitors of human tau fibril formation, thioflavin T binding | recombinant tau K18 P301L, heparin-induced fibrillization, ThT fluorescence | Potency, µM (titrated, usually from 57.4 µM), for the others: at the top dose activity, negative = inhibition, hits mostly inhibitors | hit rate 2.1% among 270,000 | AID 1460; also: nearly all actives have a fitted effect of over 55% in size
Target sequence (P10636 561-689 P618L limits assumed): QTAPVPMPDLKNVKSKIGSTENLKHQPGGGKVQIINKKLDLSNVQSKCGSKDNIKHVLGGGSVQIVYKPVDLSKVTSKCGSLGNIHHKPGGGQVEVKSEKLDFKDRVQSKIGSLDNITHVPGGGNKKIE
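Fibril formation assay: tau K18 P301L at 15 uM with trace Alexa 594 label, heparin inducer 20 uM, pH 7 sodium acetate buffer, 37 C for 6 hr; endpoint ThT signal.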
Tau FP inhib: blocks human tau fibril formation measured by polarization; hit rate 0.39% among 280,000; P10636; Potency, µM (doses to about 57.7 µM), for the others: at the top dose activity, negative = inhibition, hits mostly inhibitors; AID 1468; K18 P301L tau heparin fibrillization, Alexa594 FP, 6 h; also: nearly all actives have a fitted effect of over 55% in size
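Recombinant K18 P301L […], labeled with Alexa 594 at 0.24 uM over 15 uM unlabeled; heparin inducer 20 uM final; 37 C, 6 hr; FP endpoint.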
An asterisk follows results filed as active; ? = inconclusive; · = no result shown; ! = repeats disagree; [ ] = remark or other dose. Calls follow the shape of the dose curve; as a rule, active = well fitted curve in the direction sought with a large enough effect; inconclusive = small, poorly fitted or top-dose-only effect, or another doubt; inactive = no such curve, though single readings can be large; an effect the other way counts as inactive or inconclusive. % is scaled to controls: 0 for no effect and ±100 for the full control effect; potency is read from the fitted curve at half-maximal effect.

SMILES	NPSR antag	Luc counter	Tau fluor counter	Tau ThT inhib	Tau FP inhib
Cc1cc(/C=C2\C(=O)NC(=S)N(C)C2=O)c(C)n1C1CCCCC1	-35.2%	-3.1%	-10.5%	?	-1.0%
Cn1ncnc2c(=O)n(C)c(=O)nc1-2	1µM*	-0.9%	-11.0%	11.2µM*	?
CCc1ccc(N2C(=O)NC(=O)/C(=C\C=C\c3ccco3)C2=O)cc1	10µM*	·	-7.4%	10µM*	12.6µM*
COc1cc(C=C(C#N)C#N)cc(O)c1O	-28.0%[46.1 µM]	-6.2%	-23.9%	?	-0.4%
S=P(C1CCCCC1)(C1CCCCC1)[C@H](c1cccnc1)N1CCCC1	·	-3.4%[7.66 µM]	·	·	·
N#CC(=Cc1ccc(O)c(O)c1)C(N)=S	?	-6.6%	-21.8%	?	?
CC12C=CC(=O)C=C1CCC1C2=CCC2(C)C1CC[C@@H]2C(=O)CN1CCN(c2cc(N3CCCC3)nc(N3CCCC3)n2)CC1 (some centres not stated)	·	·	-13.4%	7.08µM*	?
CCN(CC)C(=O)N[C@H]1C=C2c3cccc4[nH]cc(c34)C[C@@H]2N(C)C1	·	-4.2%[17.1 µM]	·	·	·
NCCCCC(NC(CCc1ccccc1)C(=O)O)C(=O)N1CCCC1C(=O)O (configuration not stated)	·	-0.4%	-8.2%	-0.5%	?
N[C@H](Cc1ccccc1)c1nn[nH]n1	·	-6.5%[7.66 µM]	·	·	·
CCCC[C@@H](C)[C@@H](OC(=O)C[C@@H](CC(=O)O)C(=O)O)[C@H](C[C@@H](C)C[C@H](O)CCCC[C@@H](O)C[C@H](O)[C@H](C)N)OC(=O)C[C@H](CC(=O)O)C(=O)O	·	·	-8.3%	-12.7%	-9.0%
CNC(=O)Oc1ccc(-c2cn3cc(Cl)ccc3n2)cc1	-7.9%	5.6%	-8.8%	1.1%	-3.1%
O=C1NC(=O)N(c2ccccc2)C(=O)/C1=C\C=C\c1ccccc1	?	·	-21.8%	11.2µM*	?
CC/C(=N\Nc1cccc2ccccc12)c1c(O)[nH]c(=O)[nH]c1=O	10.4%	-1.3%	?	28.2µM*	?
CCC1CN2CCC1CC2C(O)c1ccnc2ccccc12 (configuration not stated)	·	-1.3%	-3.6%	1.8%	0.0%
CCCCC/C=C\C/C=C\C/C=C\C/C=C\CCCC(=O)N[C@H](C)CO	·	-1.0%[39.9 µM]	-2.2%	4.3%	-5.2%
COC(=O)[C@]1(C)C[C@H]1[C@H](NP(=O)(c1ccccc1)c1ccccc1)c1ccccc1	12.6µM*	-1.2%	2.1%	-12.0%	10.2%
COC(=O)[C@H]1C[C@@H]1[C@H](NP(=O)(c1ccccc1)c1ccccc1)c1ccccc1	0.9%	-5.7%	-4.6%	-8.2%	5.8%
CC(C)(C)c1cc(C=C(C#N)C#N)cc(C(C)(C)C)c1O	?	-4.0%	?	15.8µM*	?
O=C1C(Cl)=C(Cl)C(=O)C(Cl)=C1Cl	·	-13.0%	14.1µM*[quencher]	1.41µM*	1.41µM*
CNC(=O)CSP(=S)(OC)OC	·	-6.3%	-6.7%	?	?
COP(=S)(OC)SCN1C(=O)c2ccccc2C1=O	10.2%[46.1 µM]	-3.3%	-19.0%	35.5µM*	?
C=C1C(=O)O[C@@H]2C[C@@H](C)[C@H]3C=CC(=O)[C@]3(O)C[C@@H]12	-46.3%	·	-3.8%	15.8µM*	?
N#CC(C#N)=Cc1ccc(O)c(O)c1	-7.4%[46.1 µM]	-5.8%	11.0%	14.1µM*!	?
CN1CCc2nc3sc(C#N)c(N)c3c(-c3cccs3)c2C1	12.6µM*	-2.7%	?	28.2µM*	?
SMILES	NPSR antag	Luc counter	Tau fluor counter	Tau ThT inhib	Tau FP inhib
Cc1ccc(N2C(=O)NC(=O)/C(=C\c3cccn3C(C)(C)C)C2=O)cc1	-22.7%	-0.7%	-12.8%	?	-1.8%
Cc1cc(C)cc(N2C(=O)NC(=O)/C(=C\C=C\c3ccco3)C2=O)c1	10µM*	2.6%	-18.2%	12.6µM*	?
O=C1NC(=O)N(Cc2ccccc2)C(=O)/C1=C\c1ccco1	-20.3%	3.8%	-4.0%	?	-5.2%
O=C1OC(c2cc(I)c(O)c(I)c2)(c2cc(I)c(O)c(I)c2)c2ccccc21	·	2.2%[39.9 µM]	7.08µM*[quencher]	12.6µM*	?
CCc1ccc(N2NC(=O)/C(=C/C=C/c3ccco3)C2=O)cc1	-31.8%	-3.5%	10µM*[quencher]	8.91µM*	?
CN(CC(=O)N[C@H](CO)Cc1ccccc1)C(=O)[C@H](CCS(C)=O)NC(=O)[C@@H](N)Cc1ccc(O)cc1 (some centres not stated)	·	·	-2.5%	-2.0%	0.1%
CN1C(=O)C(=Cc2ccc(N3CCCCCC3)o2)C(=O)N(C)C1=S	-10.3%[46.1 µM]	-13.1%	?	12.6µM*	-4.3%
CC(C)=CCCC1(C)C=Cc2c(O)c3c(c(CC=C(C)C)c2O1)OC12C(CC4CC1C(C)(C)OC2(C/C=C(/C)C(=O)O)C4O)C3=O (configuration not stated)	·	-7.9%	-16.7%	?	-2.8%
NS(=O)(=O)c1ccc(-c2ccc([As](=O)(O)O)cc2)cc1	·	-3.3%[7.66 µM]	·	·	·
C=C(C)[C@]12C[C@@H](C)[C@@]34OC(Cc5ccccc5)(O[C@@H]1[C@@H]3C=C(COC(=O)Cc1cc(OC)c(O)cc1I)C[C@]1(O)C(=O)C(C)=C[C@@H]41)O2	·	1.3%[39.9 µM]	?	-4.1%	-8.3%
Cc1ccc(N2C(=O)NC(=O)/C(=C/C=C/c3ccco3)C2=O)cc1	-52.8%	-0.3%	-11.5%	14.1µM*	?
CCN(CC)S(=O)(=O)c1cccc(N=Nc2c(O)n(CC)c(=S)n(CC)c2=O)c1	-50.6%	·	?	15.8µM*	9.5%
COc1cc2c(cc1O)C[C@@H]1c3c(cc(O)c(OC)c3-2)CCN1C	·	-6.1%[7.66 µM]	·	·	·
c1ccc2c(c1)[nH]c1cnccc12	10.4%	-0.3%	-10.6%	4.0%	2.1%
CCCN1CCc2cccc3c2C1Cc1ccc(O)c(O)c1-3 (configuration not stated)	-0.1%[46.1 µM]	-13.1%	17.8µM*[quencher]	14.1µM*	31.6µM*
Cc1ccc(N2C(=O)NC(=O)/C(=C/c3ccoc3)C2=O)cc1	5.5%	·	-14.3%	·	-12.0%
O=[As](O)(O)c1ccc2nc3cc([As](=O)(O)O)ccc3nc2c1	·	2.5%[7.66 µM]	·	·	·
COc1ccccc1N=c1scc(-c2ccc(S(=O)(=O)N3CCCC3)cc2)n1C	·	·	?	?	9.6%
CNC(=O)Oc1cccc(-c2cn3cc(OC(=O)NC)ccc3n2)c1	-8.5%	-23.2%	?	14.1µM*	-11.9%
Cc1cc(C=C2C(=O)N(C)C(=S)N(C)C2=O)c(C)n1C1CCCC1	?	-4.3%	?	25.1µM*	?
Cc1c2ccncc2c(C)c2c1[nH]c1ccccc12	?	-2.0%	?	11.2µM*	5.2%
Cc1ccccc1N1C(=O)CC(=O)NC1=O	0.2%[46.1 µM]	0.7%	-28.4%	15.8µM*	?
CCCCN1C(=O)/C(=C/C=C/c2ccco2)C(=O)NC1=S	-20.7%[46.1 µM]	-1.0%	-29.6%	15.8µM*	?
CC(C)c1ccc(N2C(=O)NC(=O)/C(=C/C=C/c3ccco3)C2=O)cc1	6.31µM*	11.7%	-28.9%	14.1µM*	14.1µM*
